Cycloheximide cs – Cycloheximide Counterscreen for Small Molecule Inhibitors of Shiga Toxin. cell reporter, cycloheximide protein synthesis inhibition counterscreen. max response, %. hit rate 12% among 300,000. AID 2314, 2010; in the data active = max response mostly above about 13%, no sharp cut-off; inactive = mostly below about 14%; note: read at 38.3 µM for the half of the compounds with a filed dose; 0% is about no effect
NS1 inh – qHTS Assay for Inhibitors of Influenza NS1 Protein Function | Potency, µM (highest dose often 46.1 µM), without a hit: at the highest dose activity, positive = more growth | AID 2326, 2010 | hit rate 0.4% among 270,000; calls by dose curve; note: potency is the fitted concentration of half-maximal effect; actives are rising curves; nearly all actives have a fitted effect of over 50% in size
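In this qHTS, NS1 from influenza A is expressed in budding yeast, where it slows growth. Cells are switched from glucose to 2% galactose medium (pH 6.0, -URA), treated with compound, and growth recovery is read at OD600.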
Shiga inhibitor – A qHTS for Small Molecule Inhibitors of Shiga Toxin; Vero cells, Shiga toxin protein synthesis inhibition reporter; inhibition, % at 38.7 µM; hit rate 9.2% among 290,000; in the data active = inhibition mostly above about 28%, no sharp cut-off; inactive = mostly below about 43%; note: 0% is about no effect
LmPK inh – qHTS Assay for Inhibitors of Leishmania Mexicana Pyruvate Kinase (LmPK). Potency, µM (titrated, usually from 57.5 µM), for the others: top-dose activity change, negative = inhibition, most hits filed as inhibitors. hit rate 0.37% among 290,000. Q27686. AID 1721, 2009. purified LmPK, Kinase-Glo ATP luminescence, 1 h; note: potency is the fitted concentration of half-maximal effect; % is set by controls: 0 for no effect and ±100 for the full control effect
Target sequence (Q27686 whole entry, looked up): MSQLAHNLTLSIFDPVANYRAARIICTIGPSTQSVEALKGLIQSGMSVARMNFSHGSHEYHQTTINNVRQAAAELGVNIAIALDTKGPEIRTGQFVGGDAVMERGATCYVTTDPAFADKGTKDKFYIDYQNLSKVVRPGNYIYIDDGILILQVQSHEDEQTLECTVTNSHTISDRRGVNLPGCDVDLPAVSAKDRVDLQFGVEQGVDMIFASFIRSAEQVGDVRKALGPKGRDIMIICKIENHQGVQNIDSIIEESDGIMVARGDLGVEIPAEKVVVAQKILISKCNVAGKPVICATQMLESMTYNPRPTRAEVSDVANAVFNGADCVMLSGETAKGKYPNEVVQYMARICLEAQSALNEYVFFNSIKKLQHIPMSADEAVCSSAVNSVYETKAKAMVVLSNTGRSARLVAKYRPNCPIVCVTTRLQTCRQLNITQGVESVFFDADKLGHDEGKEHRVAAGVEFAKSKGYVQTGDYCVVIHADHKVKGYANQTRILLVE
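0.1 nM LmPK, 0.5 mM PEP, 0.1 mM ADP; 50 mM imidazole pH 7.2, 7 mM MgCl2, 50 mM KCl; 1 h RT. Kinase-Glo luminescence readout, normalized to no-enzyme (full inhibition) and uninhibited wells.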
FBPA Giardia inh – qHTS Assay for Inhibitors of Fructose-1,6-bisphosphate Aldolase from Giardia Lamblia | A8B2U2 | purified Giardia FBPA | Potency, µM (top dose mostly 59.6 µM), inactives show at the highest dose activity, negative = inhibition, hits mostly inhibitors | hit rate 0.71% among 290,000 | AID 2451, 2010; note: potency is the fitted concentration of half-maximal effect; % is set by controls: 0 for no effect and ±100 for the full control effect; nearly all actives have a fitted effect of over 55% in size
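40 nM FBPA preincubated 10 min at RT with compound (up to 57.5 uM final), then substrate plus GAPDH/TPI/NAD/arsenate coupling and diaphorase/resazurin added. Fluorescence read after 20 min at RT, 525/598 nm.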
* marks the source's active call; other numbers are inactive results; [ ] = dose if it differs, or a comment. The list is not random: actives were taken first. Their share in the collection is about 14%. Unless noted, calls come from the whole dose curve; as a rule, active = well fitted curve in the direction sought with a large enough effect; inconclusive = small, poorly fitted or top-dose-only effect, or another doubt; inactive = no such curve, though single readings can be large; an effect the other way counts as inactive or inconclusive.

`CC(=O)C(C)Oc1ccc2c3c(c(=O)oc2c1)CCCC3` (stereo unspecified) gave Cycloheximide cs 8, NS1 inh -32%, Shiga inhibitor 70, LmPK inh -1% and FBPA Giardia inh -6%.
COc1ccccc1CNc1nc(-c2ccoc2)nc2ccccc12 was read as FBPA Giardia inh -9%.
`Cc1ccccc1/C=N/Nc1ccnc2cc(Cl)ccc12` gave Cycloheximide cs -2, NS1 inh -25%, Shiga inhibitor 13, LmPK inh -3% and FBPA Giardia inh 4%.
For O=C(NC1CCCCC1)c1ccc2c(c1)OCCO2 the results were Cycloheximide cs 21*, NS1 inh 7%, Shiga inhibitor 42*, LmPK inh -6% and FBPA Giardia inh -1%.
`Cc1ccccc1C(=O)N1CCC(C(=O)NC2CCCC2)CC1` gave Cycloheximide cs -4, NS1 inh 11%, Shiga inhibitor -8, LmPK inh 3% and FBPA Giardia inh -6%.
Cc1ccc2nc(NC(=S)NC(=O)c3ccco3)sc2c1 was read as Cycloheximide cs 67*, NS1 inh 20%, Shiga inhibitor 138*, LmPK inh -4% and FBPA Giardia inh -29%.
`O=C(Cc1ccc([N+](=O)[O-])cc1)NCc1ccccc1Cl` gave Cycloheximide cs -1, NS1 inh 12%, Shiga inhibitor 13, LmPK inh 1% and FBPA Giardia inh 3%.
Screening CCN(CC)S(=O)(=O)c1cc(NC(=O)c2ccc(Br)s2)ccc1C returned Cycloheximide cs 64*, NS1 inh 12%, Shiga inhibitor 77*, LmPK inh 4% and FBPA Giardia inh -10%.
For Cn1c(=O)cnc2cnc(Nc3ccccc3)nc21 the results were FBPA Giardia inh -14%.
Screening O=C(O)C1CCN(C(=O)c2ccco2)CC1 returned Cycloheximide cs -4, Shiga inhibitor 7, LmPK inh 3% and FBPA Giardia inh 6%.
Screening CC(=C/c1ccccc1)/C=N/NC(=O)c1cccs1 returned Cycloheximide cs 36*, NS1 inh -53%, Shiga inhibitor 78*, LmPK inh -8% and FBPA Giardia inh 1%.
`O=C(COc1ccc(Cl)cc1Cl)N/N=C/c1ccc[nH]1` gave Cycloheximide cs 44*, NS1 inh -9%, Shiga inhibitor 35*, LmPK inh 1% and FBPA Giardia inh -4%.
Screening CC1(c2ccccc2)NC(=O)N(N)C1=O (stereo unspecified) returned Cycloheximide cs -5, NS1 inh 5%, Shiga inhibitor 6, LmPK inh -8% and FBPA Giardia inh -2%.
`Nc1nc(-c2ccc3ccccc3c2)cs1` gave Cycloheximide cs 43*, Shiga inhibitor 86*, LmPK inh -16% and FBPA Giardia inh -5%.
For NNC(=S)Nc1ccccc1Cl the results were Cycloheximide cs 43*, NS1 inh 0%, Shiga inhibitor 86*, LmPK inh -2% and FBPA Giardia inh inconclusive.
Screening O=C(N/N=C/c1ccco1)c1ccccc1OCc1ccccc1Cl returned Cycloheximide cs 19*, NS1 inh -33%, Shiga inhibitor -30, LmPK inh 0% and FBPA Giardia inh -3%.
Cc1c(C(=O)Nc2ccc3c(c2)CCC3)cccc1[N+](=O)[O-] was read as Cycloheximide cs 95*, NS1 inh 2%, Shiga inhibitor 125*, LmPK inh 1% and FBPA Giardia inh -7%.
For CC1(C)CC(=O)C(C=NCCc2ccc(O)cc2)=C(O)C1 the results were Cycloheximide cs -5, NS1 inh 13%, Shiga inhibitor 9, LmPK inh 0% and FBPA Giardia inh 2%.
Screening S=C(N/N=C/c1ccc2ncccc2c1)Nc1ccccc1 returned Cycloheximide cs 35*, Shiga inhibitor 66*, LmPK inh -5% and FBPA Giardia inh -19%.
Screening O=C(COC(=O)CC1CCCC1)Nc1ccc(OC(F)F)cc1 returned Cycloheximide cs 2, Shiga inhibitor 3, LmPK inh -12% and FBPA Giardia inh -6%.
Screening COc1cccc(CN(C(=O)c2cc3ccccc3oc2=O)C2CCS(=O)(=O)C2)c1 (stereo unspecified) returned Cycloheximide cs 42*, NS1 inh inconclusive, Shiga inhibitor 79*, LmPK inh 5% and FBPA Giardia inh 6%.
Screening O=C(O)CSc1cccc[n+]1[O-] returned Cycloheximide cs 1, NS1 inh 8%, Shiga inhibitor -8, LmPK inh -4% and FBPA Giardia inh 0%.
Screening Cc1nnc(SCCC(=O)Nc2ccccc2Cl)o1 returned Cycloheximide cs -2, NS1 inh 7%, Shiga inhibitor 5, LmPK inh -1% and FBPA Giardia inh 13%.
`COc1cccc(NC(=O)c2nc(SC)ncc2Cl)c1` gave Cycloheximide cs 9, NS1 inh -3%, Shiga inhibitor 29, LmPK inh -1% and FBPA Giardia inh -5%.
Screening Cc1ccc(-c2nnc(SCC(=O)NC3CC3)o2)cc1 returned Cycloheximide cs 24*, NS1 inh -3%, Shiga inhibitor 61* and LmPK inh 2%.
For COC(=O)c1ccc(COc2ccc3ccc(=O)oc3c2)o1 the results were Cycloheximide cs 2, NS1 inh -2%, Shiga inhibitor 22, LmPK inh 5% and FBPA Giardia inh 10%.
Screening CCN=C1S/C(=C\c2sccc2C)C(=O)N1CC returned Cycloheximide cs 19*, NS1 inh -11%, Shiga inhibitor 31*, LmPK inh -12% and FBPA Giardia inh 2%.
CCOc1ccc(NC(=O)Nc2cccc(C)n2)cc1 was read as Cycloheximide cs 28*, NS1 inh -7%, Shiga inhibitor 72*, LmPK inh 2% and FBPA Giardia inh 3%.
For CC(=O)c1cnc(-c2cccc(Cl)c2)s1 the results were Cycloheximide cs 14, NS1 inh 3%, Shiga inhibitor 19, LmPK inh -1% and FBPA Giardia inh -1%.
Screening O=C(NC(=S)Nc1ccc2oc(-c3cccnc3)nc2c1)c1cccc(Cl)c1 returned Cycloheximide cs -2, NS1 inh 17%, Shiga inhibitor -8, LmPK inh 0% and FBPA Giardia inh -2%.
Screening CCn1c(CC(=O)Nc2ccccc2F)nnc1SCC(=O)Nc1nncs1 returned Cycloheximide cs 3, NS1 inh -1%, Shiga inhibitor -4, LmPK inh -6% and FBPA Giardia inh inconclusive.
CCN(CC)c1ccc(/C=N/N2CCOCC2)cc1 was read as Cycloheximide cs 53*, NS1 inh -7%, Shiga inhibitor 52*, LmPK inh -17% and FBPA Giardia inh 10%.
For Cc1cc(NC(=O)CSc2cn(CCNC(=O)c3ccc(Cl)cc3)c3ccccc23)no1 the results were Cycloheximide cs 38*, NS1 inh inconclusive, Shiga inhibitor 13, LmPK inh -2% and FBPA Giardia inh 24%.
